# Screening results from PubChem BioAssay.
# SARS 3CLpro inh – SARS-CoV 3CLpro protease inhibition; P0C6X7; inhibition, % at 6 µM; hit rate 0.14% among 290,000; recombinant SARS-CoV 3CLpro, quenched FRET peptide cleavage; AID 1706; in the data active = inhibition above about 12%
# BioA inh – blocks M. tuberculosis BioA enzyme activity; purified M. tuberculosis BioA enzyme, plate reader; inhibition, % at 9.99 µM; hit rate 0.096% among 360,000; in the data active = inhibition above about 40%
# Mtb FBA inh – inhibits M. tuberculosis FBA enzyme | P9WQA3 | purified M. tuberculosis FBA, fluorescence read-out | inhibition, % at 1 µM | hit rate 2.3% among 360,000 | AID 588726;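 also: 0% = vehicle and 100% = reference inhibitor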
# Target sequence (P9WQA3 whole entry, looked up): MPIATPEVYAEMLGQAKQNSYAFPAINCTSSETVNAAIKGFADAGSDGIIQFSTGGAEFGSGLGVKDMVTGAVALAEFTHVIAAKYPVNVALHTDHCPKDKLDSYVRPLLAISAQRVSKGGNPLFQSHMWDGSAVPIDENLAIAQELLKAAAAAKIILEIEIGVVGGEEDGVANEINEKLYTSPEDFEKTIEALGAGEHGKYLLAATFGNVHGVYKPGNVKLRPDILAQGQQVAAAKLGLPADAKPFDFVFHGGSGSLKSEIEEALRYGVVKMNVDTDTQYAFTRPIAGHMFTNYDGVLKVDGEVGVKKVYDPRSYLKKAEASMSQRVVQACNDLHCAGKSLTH
# FadD28 binding – blocks FadD28 binding to the bisubstrate probe. fluorescence polarization. inhibition, % at 12.5 µM. hit rate 0.22% among 360,000. AID 588549; in the data active = inhibition above about 8.5%, passing the limit was not always enough
# GDH-TPI counter-1 – GDH-TPI coupled enzyme inhibition counter-screen; GDH-TPI coupled enzyme counterscreen, NADH absorbance; inhibition, % at 4.8 µM; hit rate 1.2% among 360,000; AID 588335; in the data active = inhibition above about 30%;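 also: 0% = DMSO wells and 100% = wells lacking the enzyme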
# Mtb FBA inh conf – Mtb FBA inhibition, confirmed | shares compounds with Mtb FBA inh | purified M. tuberculosis FBA, fluorescence read-out | inhibition, % at 1 µM | hit rate 78% among 5,600 | AID 651616;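 also: 0% = vehicle wells and 100% = reference inhibitor wells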
# GDH-TPI counter-2 – inhibits GDH-TPI coupling enzymes, flagging Mtb FBA hits. AID 652141. GDH-TPI coupled enzyme counterscreen, fluorescence. inhibition, % at 1 µM. shares compounds with Mtb FBA inh. hit rate 81% among 5,600; in the data active = inhibition above about 10%
# * marks the source's active call; other numbers are inactive results; x = no result given; + = active, no number. Hits are enriched below; roughly 3.1% of the tested compounds scored in any of these assays. Rule as the data show it, unless noted: active = inhibition above about 27%; inactive = the rest.
SMILES,SARS 3CLpro inh,BioA inh,Mtb FBA inh,FadD28 binding,GDH-TPI counter-1,Mtb FBA inh conf,GDH-TPI counter-2
O=C1c2ccccc2NC(c2cccc(F)c2)N1Cc1ccccc1 (configuration not stated),6,0,58*,-2,6,97*,81*
O=C(Nc1ccc(F)cc1)N1CCCCN2[C@H](CO)[C@@H](c3ccc(C4=CCCCC4)cc3)[C@H]2C1,x,0,x,x,x,x,x
C[C@H]1CCCCO[C@@H](CN(C)C(=O)c2ccccc2)[C@@H](C)CN([C@@H](C)CO)C(=O)c2cc(NS(=O)(=O)c3ccc(Cl)cc3)ccc2O1,x,-1,x,x,x,x,x
CCN(C(=S)Nc1cccnc1)c1cccc2ccccc12,2,x,49*,-1,5,148*,128*
COc1ccc(-c2cc(C(F)F)n3ncc(C(=O)N4CCc5ccccc5C4)c3n2)cc1,3,0,30*,-5,8,83*,76*
Cc1cc(C(F)(F)F)c2c(N)c(C(=O)NC3CC3)sc2n1,5,-4,4,1,14,x,x
Cc1c(OCC(=O)N2CCC(C(N)=O)CC2)ccc2c1oc(=O)c1ccccc12,-1,-1,28*,-3,15,130*,101*
Cc1cc(N2CCN(C)CC2)nc2ccc(NC(=O)CCC(=O)NCCC(C)C)cc12,6,-1,33*,-1,21,5,5
CCOC(=O)NN1C(=O)c2ccccc2NC1c1ccc(OC)c(OC)c1 (configuration not stated),1,1,43*,-5,-9,5,-4
O=C(COc1ccc2ccc(=O)oc2c1)NC1CCCCC1,x,5,32*,-1,32*,105*,74*
Cc1ccc(/C=N/Nc2ccc(Cl)nn2)cc1,-3,x,2,-3,9,x,x
CCc1nc(NCC2CCCO2)c(C#N)c2c1COC(C)(C)C2 (configuration not stated),-4,-1,71*,-3,9,140*,105*
CNC(=O)/C(C#N)=C/c1c(N2CCCCCC2)nc2c(C)cccn2c1=O,-1,2,28*,0,7,+,184*
O=C1NC(=Nc2ccccc2Cl)S/C1=C\c1cccc([N+](=O)[O-])c1,6,2,0,-2,22,x,x
N=c1c(C(=O)NCCN2CCOCC2)cc2c(=O)n3ccccc3nc2n1Cc1ccc(F)cc1,3,4,40*,-4,0,103*,81*
O=S(=O)(Nc1ccccc1)c1ccc(-c2cnc(C3CC3)o2)cc1,-3,5,18,0,6,x,x
Cc1ccc(NC(=O)CN(C)C(=O)C(C)OC(=O)c2ccccc2NCCO)cc1 (configuration not stated),x,0,92*,-1,8,98*,73*
CCCn1c(=N)c(C#N)cc2c(=O)n3ccccc3nc21,6,x,34*,0,0,75*,68*
CCOC(=O)c1c(C)oc2ccc(OCC(=O)C(C)(C)C)cc12,-4,1,-2,-3,3,x,x
Cc1cc(=O)oc2cc(OCC(=O)NC3CCCC3)ccc12,-2,-2,16,-3,-9,x,x
COc1ccc(-c2ccc3c(c2)[C@@H]2[C@@H](CCN2C(=O)Nc2ccccc2OC)[C@@H](CO)N3C)cc1,x,2,x,x,x,x,x
Nc1nc(N)c2cc(Sc3ccc4ccccc4c3)ccc2n1,3,4,9,-3,6,x,x
CC(=O)c1sc(NC(=O)COc2ccccc2)nc1C,-2,0,-2,0,10,x,x
COc1ccc(-c2cc(C(F)F)n3ncc(C(=O)NCCCN4CCCC4=O)c3n2)cc1,2,4,31*,0,6,+,169*
COc1ccc2oc(C(=O)NCCc3ccccc3)c(C)c2c1,x,1,23,-1,-3,x,x
SMILES,SARS 3CLpro inh,BioA inh,Mtb FBA inh,FadD28 binding,GDH-TPI counter-1,Mtb FBA inh conf,GDH-TPI counter-2
O=C(N/N=C/c1ccc([N+](=O)[O-])o1)c1ccncc1,-3,2,-2,-3,21,x,x
CCCCn1c(=O)c(-c2ccccc2)c(O)c2ccccc21,0,-1,31*,2,0,112*,92*
CN(C)CCNC(=O)c1cccc2[nH]c(-c3ccncc3)nc12,x,x,35*,-2,12,22,20*
Cc1cc(N2CCOCC2)nc2ccc(NC(=O)CCC(=O)N3CCN(c4ccccc4F)CC3)cc12,-1,0,50*,-2,16,76*,55*
NNc1ccc2c(C(F)(F)F)cc(C(F)(F)F)nc2n1,1,0,30*,0,6,80*,62*
Cc1ccc(S(=O)(=O)c2c(N)n(CCC(C)C)c3nc4ccccc4nc23)cc1,3,-2,46*,1,4,107*,80*
CCOC(=O)c1sc2nc(C)nc(NCc3ccc(F)cc3)c2c1C,2,-1,41*,2,15,44*,46*
O=c1c(Cl)c(O)c2cccc3c4ccccc4n1c23,5,x,85*,2,15,86*,64*
COc1cccc(CNC(=O)c2ccc3c(c2)N(C)CCS3)c1OC,1,1,88*,-4,-9,49*,45*
CNC(=O)/C(C#N)=C/c1c(N2CCN(c3ccc(OC)cc3)CC2)nc2c(C)cccn2c1=O,-5,4,37*,-2,12,+,142*
CCCN1C[C@H](C)[C@H](OC)CN(C)C(=O)c2cc(NC(=O)C3CC3)ccc2OC[C@H]1C,x,0,x,x,x,x,x
O=C(CCN1CCCCC1)N[C@H]1CC[C@H](CCNS(=O)(=O)c2ccc(F)cc2)O[C@H]1CO,x,1,x,x,x,x,x
COCCNC(=O)Cc1c(C)c2c(cc(C)c3c(C)coc32)oc1=O,-3,-1,38*,-3,1,159*,125*
COc1ccc(-c2ccc3ccccc3n2)cc1,2,x,83*,0,26,180*,139*
Cc1cc(C)n2nc(C(=O)NCCc3ccccc3)nc2n1,2,0,12,2,6,x,x
Cc1ccc(-c2n[nH]c(=S)n2Cc2ccccc2)cc1,3,1,7,-1,-6,x,x
Cc1cc(C)c(C)c(S(=O)(=O)Nc2ccccc2C(=O)O)c1C,4,1,27*,-9,-6,21,11*
COc1ccc(-c2cc(=O)c3c(O)c(OC)c(O)cc3o2)cc1,1,1,-2,-1,19,x,x
CO[C@H]1CN(C)C(=O)c2ccc(NC(=O)c3ccccc3F)cc2OC[C@@H](C)N(C(=O)c2ccccc2F)C[C@H]1C,x,0,x,x,x,x,x
O=C(NCc1ccco1)C1CCN(c2ccc(N3CCOCC3)nn2)CC1,-6,2,27*,1,0,-3,-3
CCOC(=O)CNC(=O)CSc1nnc(-c2ccccc2)n1Cc1ccco1,-1,3,98*,-3,-6,50*,39*
